High-throughput results (PubChem BioAssay)
Only some compounds are listed: those with a hit (about 3.3% of all), similar ones and a draw of the others.
PLK1 PBD inh = qHTS for Inhibitors of PLK1-PDB (polo-like kinase 1 - polo-box domain): Primary Screen | Serine/threonine-protein kinase PLK1 (Homo sapiens), P53350 | Plk1 PBD binding of FITC phosphopeptide, fluorescence polarization | Potency, µM, for the others: max response, negative = inhibition, most hits filed as inhibitors | actives 2.8% (n = 360,000); also: potency is read from the fitted curve at half-maximal effect; series mostly up to about 57 µM; nearly all actives have a fitted effect of over 65% in size
Target sequence (P53350 whole entry, looked up, the tested form may be a part): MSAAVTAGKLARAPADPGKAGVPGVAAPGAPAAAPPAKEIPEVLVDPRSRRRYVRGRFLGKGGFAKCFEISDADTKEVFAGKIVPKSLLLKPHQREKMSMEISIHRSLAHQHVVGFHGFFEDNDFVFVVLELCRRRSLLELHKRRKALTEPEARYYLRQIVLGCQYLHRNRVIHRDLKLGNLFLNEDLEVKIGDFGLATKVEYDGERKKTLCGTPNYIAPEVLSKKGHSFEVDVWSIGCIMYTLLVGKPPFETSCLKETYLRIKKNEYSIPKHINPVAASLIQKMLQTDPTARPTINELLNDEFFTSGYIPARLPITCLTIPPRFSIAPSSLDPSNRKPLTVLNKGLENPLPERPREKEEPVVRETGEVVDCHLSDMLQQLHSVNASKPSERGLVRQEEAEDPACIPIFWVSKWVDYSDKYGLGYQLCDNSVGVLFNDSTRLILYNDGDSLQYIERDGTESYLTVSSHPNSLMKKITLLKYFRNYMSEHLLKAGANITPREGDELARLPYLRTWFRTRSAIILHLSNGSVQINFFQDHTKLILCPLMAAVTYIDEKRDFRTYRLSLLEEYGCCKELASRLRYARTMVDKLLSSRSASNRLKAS
USP1 inh = Inhibitors of USP1/UAF1: Primary Screen; recombinant USP1/UAF1, Ub-Rhodamine cleavage fluorescence; Ubiquitin carboxyl-terminal hydrolase 1 (Homo sapiens), O94782; actives 0.23% (n = 390,000); Potency, µM (doses to about 57.1 µM), for the others: at the top dose activity change, negative = inhibition, hits mostly inhibitors; also: potency is read from the fitted curve at half-maximal effect; nearly all actives have a fitted effect of over 60% in size
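USP1/UAF1 complex (1 nM) preincubated 15 min at room temperature with compound, then Ub-Rho substrate (150 nM final) added. Kinetic fluorescence at 480/540 nm over 6 reads at 60 s intervals; 50 mM HEPES pH 7.8, 0.5 mM EDTA, 0.1 mg/ml BSA, 1 mM TCEP, 0.01% Tween-20.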
USP2a inh = qHTS Assay for Inhibitors of Ubiquitin-specific Protease USP2a Using CHOP2 as the Reporter; AID 463254, 2010; USP2 core, Ub-CHOP2 coupled fluorogenic reporter, 485/531; Ubiquitin carboxyl-terminal hydrolase 2 (Homo sapiens), O75604; Potency, µM (doses to about 38.3 µM), inactives show at the highest dose activity change, negative = inhibition, most hits filed as inhibitors; actives 0.01% (n = 330,000);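 also: potency is read from the fitted curve at half-maximal effect; plate controls were DMSO wells for no effect and full inhibition by NEM control for full effect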
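Deubiquitinase activity read as fluorescence (485/531 nm) after Ub-CHOP2 cleavage activates the enterokinase reporter on its substrate; USP2 core 10nM, Ub-CHOP2 and substrate 25nM each, 30min compound preincubation then 60min RT; data normalized to NEM, curves fitted.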
PI5P4Ka inh = qHTS for Inhibitors of phosphatidylinositol 5-phosphate 4-kinase (PI5P4K); Phosphatidylinositol 5-phosphate 4-kinase type-2 alpha (Homo sapiens), P48426; max response, %; PI5P4Kalpha enzyme, ADP-Glo luminescence, 60 min; hits give low values; AID 652105, 2013; actives 1.2% (n = 330,000); active = max response of -50% or lower; inconclusive = between -30% and -50%; inactive = -30% or higher; also: value at the top dose of about 77 µM
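Human PI5P4Kalpha with substrate in 0.038 M HEPES pH 7.4, 0.28 mM EGTA, 0.1% CHAPS, 5% DMSO; reaction started with 5 microM ATP (final), 60 min at room temperature. ADP formed read by ADP-Glo luminescence.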
WRN helicase inh = qHTS for Inhibitors of WRN Helicase; Bifunctional 3'-5' exonuclease/ATP-dependent helicase WRN (Homo sapiens), Q14191; actives 0.46% (n = 360,000); Potency, µM (highest dose often 114 µM), for the others: top-dose activity change, negative = inhibition, usual class: inhibitors; WRN helicase unwinding, fluorescent forked duplex, kinetic; also: potency is read from the fitted curve at half-maximal effect; nearly all actives have a fitted effect of over 55% in size
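Kinetic fluorescence helicase assay: unwinding of a quenched forked DNA duplex (100 nM final) with 2 mM ATP final raises red fluorescence (525/598 nm). Compounds sat 15 min at room temperature with 20 nM WRN beforehand.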
Starred values were filed as active, the others as inactive; u = inconclusive; x = not tested or not shown; ! = not active in a repeat; [ ] = dose if it differs, or a comment. Unless noted, calls follow the shape of the dose curve; as a rule, active = well fitted curve in the direction sought with a large enough effect; inconclusive = small, poorly fitted or top-dose-only effect, or another doubt; inactive = no such curve, though single readings can be large; an effect the other way counts as inactive or inconclusive. Unless noted, % is scaled to controls: 0 for no effect and ±100 for the full control effect.

SMILES	PLK1 PBD inh	USP1 inh	USP2a inh	PI5P4Ka inh	WRN helicase inh
COc1ccc(NS(=O)(=O)c2ccc3oc(SC)nc3c2)cc1	21µM*	-23%	4%	0	-19%
COc1ccc(CCN2CC(C(=O)NCCc3ccc(F)cc3)CCC2=O)cc1 (stereo unspecified)	-14%	-26%	-1%	4	6%
COc1ccc(/C=N/NC(=O)CCSc2nc3ccccc3s2)cc1	30µM*	-18%	-1%	-1	-6%
COc1ccc(Cl)cc1NCc1nnc2n1CCCCC2	x	-27%	x	x	x
CCCCOc1ccccc1NC(=O)c1ccc(=O)[nH]c1	30µM*	-20%	-1%	-7	0%
CN1C(=O)/C(=C/c2ccc(-c3ccccc3[N+](=O)[O-])o2)SC1=Nc1ccc(Cl)c(C(=O)O)c1	27µM*	u	-1%	-60*	56µM*
COc1ccc(C(=O)N(C)c2c(C)n(C)n(-c3ccccc3)c2=O)cc1OC	-8%	-3%	2%	-1	0%
CC1(C)CC(=O)C(=Cc2cn(-c3ccccc3)nc2-c2ccc(Cl)cc2)C(=O)C1	1.2µM*	-8%	0%	-21	-12%
Cc1cccc(C)c1NC(=O)C(c1ccccc1)N1CCC1=O (stereo unspecified)	17µM*	-14%	-1%	-19	8%
CC(C)C(=O)Nc1ccc(NC(=O)c2cccc3c(Br)cccc23)cc1	27µM*	-14%	0%	-12	1%
Cc1ccc(S(=O)(=O)Nc2ccc(O)c3ccccc23)c(C)c1	4.2µM*	u	-18%	-16	50µM*
CCOc1ccc(-c2c(C(=O)N/N=C/c3ccoc3)nnn2-c2nonc2N)cc1	-12%	-6%	0%	u	0%[11.6 µM]
COc1ccc(OCC(=O)NC(=S)Nc2ccc3c4c(cccc24)CC3)cc1	-7%	-24%	0%	8	-4%
O=C(O)c1cc(-c2ccco2)nc2ccccc12	u	-20%	2%	-28	u
Nc1cc2[nH]c(=O)c3ccccc3c2cc1[N+](=O)[O-]	5%	-16%	x	-4	-9%
Cc1ccc(CCNC(=O)c2cn(C)c3ccc(S(=O)(=O)N4CCCCC4)cc3c2=O)cc1	x	6%	x	x	x
CCOc1ccc(NC(=O)CN2C(=O)C3CCCN3C2=O)cc1 (stereo unspecified)	24µM*	-8%	0%	2	1%
COC(=O)c1sc(N2C(=O)C(O)=C(C(=O)c3ccc(C)o3)C2c2ccc([N+](=O)[O-])cc2)nc1C (stereo unspecified)	u	u	0%	-83*	3%[11.6 µM]
O=C(NCc1ccco1)c1cc2c(s1)CSC2	13µM*	-18%	4%	x	18µM*
CCc1ccccc1NC(=O)Cn1nc(CC)n2c(cc3sccc32)c1=O	x	-6%	x	x	x
CCOC(=O)CNC(=O)CSc1nnc(-c2ccco2)n1N	0%	-18%	-1%	-3	0%
Cc1cc(C)nc(-n2nc(C)c3c2N(Cc2ccccc2C)C(=O)CC3c2ccc(Cl)cc2)n1 (stereo unspecified)	x	0%	x	x	x
CCOC(=O)C1CCN(C(=O)CCNS(=O)(=O)c2ccc(C)cc2)CC1	1%	-19%	-1%	2	6%
N#Cc1ccc(Oc2c(Cl)cncc2Cl)cc1	1%	-21%	1%	-11	3%
CSC1=NSC2=NC(=O)/C(=C\c3coc4ccccc4c3=O)C(=N)N12	27µM*	22µM*	u	-57*	56µM*
SMILES	PLK1 PBD inh	USP1 inh	USP2a inh	PI5P4Ka inh	WRN helicase inh
CCOC(=O)C1CCN(C(=O)c2ccc(SC)cc2OC)CC1	30µM*	-17%	3%	-15	-8%
O=C(CC1C(=O)NCCN1CC1CCCCC1)NCc1ccc(F)cc1F (stereo unspecified)	-13%	-20%	1%	1	9%
COc1cc(OC)cc(-n2nnnc2SCC(=O)N2CCCC2)c1	0%	-8%	2%	x	-3%
O=C(Cc1cccs1)N=Nc1c(O)[nH]c2ccc(Br)cc12	-22%	-3%	-4%	u	u
CC1(C)CC(=O)C(C=NCCO)=C(O)C1	27µM*	-18%	2%	0	13%
O=[N+]([O-])c1ccccc1CN1CCN(Cc2ccccn2)CC1	17µM*	-27%	-2%	-18	-13%
COc1ccccc1N1CCN(C(=O)c2[nH]c(C(F)(F)F)nc2-c2ccccc2)CC1	-5%	x	x	-2	-4%
O=C(O)c1ccc(N/C(=N\S(=O)(=O)c2ccc(Cl)cc2)c2ccccc2)cc1	-10%	-6%	7%	1	-7%
CC(C)c1nc2sc3c(=O)[nH]c(=S)[nH]c3c2c2c1CCCC2	24µM*	-22%	0%	-16	-9%
Cc1ccc(SC2=C(Sc3ccc(C)cc3)C(=O)c3ccccc3C2=O)cc1	1.7µM*	u	4%	-15	79µM*
COc1ccc(NN=Nc2nc3c([nH]2)c(=O)n(C)c(=O)n3C)cc1	4.7µM*	-14%	0%	-2	1%
O=C(CSc1nc2ccccc2c(=O)n1CC1CCCO1)NCc1ccc2c(c1)OCO2 (stereo unspecified)	27µM*	-2%	0%	8	0%
COc1ccc(CCn2c(C)c(C(C)=O)c3cc(OC(=O)c4ccco4)ccc32)cc1OC	24µM*	-23%	0%	3	-29%
S=c1[nH]nc(-c2cc(-c3ccco3)[nH]n2)n1-c1ccccc1Cl	-23%	-4%	1%	-57*	50µM*
COc1ccc(CCNC(=O)CCn2c(=O)c3cccn3c3ccc(F)cc32)cc1OC	x	-2%	x	x	x
CCOCCCNC(=O)c1c[nH]c2ccc(OCC)cc2c1=O	30µM*	-17%	-1%	1	-6%
O=C(/C=C/c1ccc([N+](=O)[O-])cc1)NC1CC2CCC1C2 (stereo unspecified)	6µM*	2%	1%	-52*	-12%
CC(=O)/C=C1/C(=O)Nc2ccccc21	21µM*	-21%	0%	-12	2%
CCOC(=O)Cn1cnc2c(cnn2-c2ccc(OC)cc2)c1=O	-4%	-21%	1%	-7	4%
Cc1cc(C)c(S(=O)(=O)NCCc2cc3ccc(C)cc3[nH]c2=O)c(C)c1	x	-30%	x	x	x
Nn1c(SCc2cn3cc(Cl)ccc3n2)nnc1-c1ccncc1	11µM*	-20%	3%	-8	-20%
Cc1ccc(C(=O)N/C(=C\c2cccs2)C(=O)NCCc2c[nH]c3ccccc23)cc1C	-7%	-9%	0%	2	-9%
CSc1nn(Cc2ccc(F)cc2)c(N)c1S(=O)(=O)c1ccc(Cl)cc1	x	-29%	x	x	x
COc1ccc(NC(=O)CC2C(=O)N(c3cccc(OC)c3)C(=O)N2CCC2=CCCCC2)cc1 (stereo unspecified)	x	-21%	x	x	x
Cc1nnc(Sc2cc(NCCO)c([N+](=O)[O-])c3nonc23)s1	2.4µM*	-26%	2%	-18	-24%[11.6 µM]
O=c1[nH]c2cc3c(cc2cc1CN(Cc1cccs1)Cc1nnnn1Cc1ccco1)OCCO3	u	u	3%	-83*	u
N[C@@H](C(=O)N[C@@H]1C(=O)N2C(C(=O)O)=C(Cl)CS[C@H]12)c1ccccc1	27µM*	-24%	3%	u	-32%
